Source: PubChem BioAssay AID504832 (National Center for Advancing Translational Sciences (NCATS), 2011)
About 18,000 (5.8%) of roughly 310,000 compounds were called active. Where a call stands in place of a potency, no number is given. Inconclusive results (about 22%) are left out. The sample holds actives, similar compounds and a random draw of the others, so the mix is not that of the screen. Calls come from the whole dose curve; as a rule, active = well fitted inhibition curve with a large enough effect; inconclusive = small, poorly fitted or top-dose-only effect, or another doubt; inactive = no such curve, though single readings can be large or run the other way.

Assay: Primary qHTS for delayed death inhibitors of the malarial parasite plastid, 48 hour incubation
Settings: P. falciparum luciferase growth in erythrocytes; series mostly up to 28.7 µM
Procedure, shortened: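 Compounds are pin-transferred into medium, infected erythrocytes (2% hematocrit, 0.1% parasitemia final) are added, and plates sit one parasite generation at 37 C in 5% CO2. Detection reagent is then added and luminescence measured.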
Potency is the fitted concentration of half-maximal effect.

Compound	Potency
C=CCNC(=O)c1ccccc1SCc1c(C)noc1C	inactive
COc1ccccc1C(=O)NC(=O)COC(=O)c1ccco1	inactive
O=C(CSC1=NS(=O)(=O)c2cc(F)ccc2N1)Nc1ccccc1F	inactive
Cc1ccc(C(=O)NCC(=O)OCC(=O)NC2CCCCCCC2)cc1	inactive
O=C1[C@H]2[C@@H](c3ccc(Cl)cc3)N3C(=O)N(c4cccc(F)c4)C(=O)[C@@]3(Cc3ccccc3)[C@H]2C(=O)N1C1CCCCC1	9.28 µM (active)
Cc1cc(C)c(C#N)c(SCC(=O)N(CC(C)C)C2CCS(=O)(=O)C2)n1 (centres undefined)	inactive
O=C(COC(=O)c1cccs1)NCc1cccs1	inactive
O=C(NCc1ccccc1Cl)C1CCCN1S(=O)(=O)c1ccc(F)cc1 (centres undefined)	inactive
COc1ccc(NC(=S)NC2CCS(=O)(=O)C2)cc1 (centres undefined)	inactive
Cc1nc(C)c(C(=O)N(c2ccc(C)c(C)c2)C(C(=O)NCc2ccco2)c2ccccc2)s1 (centres undefined)	11.7 µM (active)
Cc1nn(CC(=O)N2CCCCC2)c(=O)c2nn(-c3ccccc3)c(C)c12	inactive
COc1ccc2ccccc2c1/C=N/NC(=O)c1cc(C)[nH]n1	inactive
c1cnc(N2CCN(c3ccc4ccccc4n3)CC2)nc1	inactive
CCOc1cc(/C=N/Nc2cc(C)nc3ccc(C)cc23)ccc1O	inactive
CN(C)CCCn1c(SCc2ccc(Cl)cc2)nnc1-c1ccncc1	inactive
CSc1ccc(S(=O)(=O)N2CCC(C(=O)NCc3ccncc3)CC2)cc1	inactive
Cc1cccc2c1N(CC(=O)OC(C)C)C(=O)C2=O	inactive
COc1ccccc1-n1c(SCC(=O)Nc2cccc(C(=O)O)c2)nnc1-c1ccccc1O	inactive
COc1ccc(NC(=O)CCC(=O)N2CCN(S(=O)(=O)c3ccc(C)cc3)CC2)c(OC)c1	inactive
CCN1C(=O)[C@@H]2[C@@H](c3ccc(-c4cccc(Cl)c4)cc3)N3CCC[C@@]3(C(=O)OC)[C@@H]2C1=O	11.7 µM (active)
COc1ccc(CN2CCCC(N3CCc4ccccc4C3)C2)c(O)c1 (centres undefined)	1.65 µM (active)
O=C1CC[C@H](O)CCN1[C@H](CSc1ccc(Br)cc1)Cc1ccccc1	inactive
Cc1ccn2c(=O)c(NC(=O)c3cccc4ccccc34)c(C)nc2c1	inactive

Compound	Potency
CCn1cc(CN2CCC(C(=O)Nc3cccc(-c4cccc(Cl)c4)c3)CC2)cn1	inactive
CCCCCNC(=O)C1c2ccccc2Oc2ccccc21	inactive
CC(=O)Nc1ccc(S(=O)(=O)N2CCN(CCCOc3cc(C)ccc3C)CC2)cc1	7.38 µM (active)
CC(C)CNC(=O)C(=O)NCC(c1ccc2c(c1)OCO2)N1CCOCC1 (centres undefined)	inactive
COc1ccc(N2CCN(C(=O)C3CCN(C(=O)c4ccccc4Cl)CC3)CC2)cc1	inactive
O=C(COc1nsnc1N1CCOCC1)Nc1ccccc1Cl	inactive
O=C(COC(=O)c1cnc(Cl)c(Cl)c1)NCc1ccco1	inactive
Cc1ccc(NC(=S)NC2CCCC2)cc1	inactive
CO[C@H]1[C@@H]2C=CO[C@@H](O[C@H]3O[C@@H](CO)[C@H](O)[C@@H](O)[C@@H]3O)[C@@H]2[C@@]2(CO)O[C@@H]12	inactive
O=C(O)C1CCC(CNS(=O)(=O)c2ccc(Br)cc2)CC1 (centres undefined)	inactive
O=S(=O)(/C=C/c1ccccc1)N1CCNCC1	inactive
COc1ccc(CNC(=O)C(=O)N2CCC3(CC2)OCCN3S(=O)(=O)c2ccc(C)cc2)cc1	inactive
CC(C)n1ncc2c(C(=O)Nc3ccc(CC#N)cc3)cc(C3CC3)nc21	14.7 µM (active)
COc1ccc(/C=N/S(=O)(=O)c2ccccc2)cc1OC	inactive
Cc1ccc(NC(=O)C2CCCN(S(=O)(=O)c3c(C)noc3C)C2)c(C)c1 (centres undefined)	inactive
O=C(O)CN1c2cccc3cccc(c23)S1(=O)=O	inactive
Cc1cc(NC(=O)c2ccco2)c(=O)n(Cc2c(F)cccc2Cl)c1	inactive
N#Cc1c(/N=C/N2CCCC2)oc(-c2ccccc2)c1-c1ccccc1	4.65 µM (active)
C/C=N/N(c1ccccc1)c1ccccc1	10.4 µM (active)
COc1ccc(C(=O)NC(=S)Nc2ccc(N3CCCC3)cc2)cc1OC	inactive
COc1ccc(-c2ocnc2C(=O)Nc2ccc3c(c2)CCC3)cc1	inactive
COc1ccc(CCNS(=O)(=O)c2cc3c(cc2C)NC(=O)CO3)cc1OC	inactive
Cn1cc(CNC(=O)c2ccc(OC3CCN(Cc4ccccn4)CC3)cc2)cn1	inactive

Compound	Potency
CCOC(=O)C1CCN(C(=O)CC2C(=O)N(Cc3ccccc3)C(C)c3nc4ccccc4n32)CC1 (centres undefined)	7.38 µM (active)
O=C(c1cccc(C(=O)N2CCN(c3ccc(F)cc3)CC2)c1)N1CCN(c2ccc(F)cc2)CC1	13.1 µM (active)
CC(C)Oc1ccc(CCC(=O)NNC(=S)NCc2ccccc2)cc1	1.65 µM (active)
COc1cc(C2C3=C(CCCC3=O)OC3=C2C(=O)CCC3)ccc1OCC(=O)Nc1ccccc1	inactive
CC(C)Oc1ccc(C(CC(=O)N2CCOCC2)C(C)C)cc1 (centres undefined)	inactive
CC(=O)NC12CC3CC(C1)CC(C(=O)N1CCN(C(=O)c4ccco4)CC1)(C3)C2	inactive
CC(C)C[C@H](NC(=O)N1CC(=O)Nc2ccccc21)C(=O)N[C@H](Cc1ccccc1)C(=O)O	inactive
CCc1ccc(C(CNc2nc(C(F)(F)F)nc3ccccc23)N(C)C)cc1 (centres undefined)	11.7 µM (active)
Cc1ccc(CSCC2Nc3ccc(C(=O)N4CCN(c5ccc(F)cc5)CC4)cc3NC2=O)cc1 (centres undefined)	inactive
O=C(Cn1ccc2cc(S(=O)(=O)N3CCCC3)ccc21)NCc1ccccc1	inactive
Cc1ccc(C)c(OCC(=O)NNC(=O)C2CCC2)c1	inactive
O=S(=O)(c1ccc(SCc2ccccc2)nc1)N1CCCCCC1	inactive
c1ccc(CCn2nnnc2CN2CCN(C3CCCC3)CC2)cc1	inactive
O=C(Nc1cccc(C(F)(F)F)c1)c1cnccn1	inactive
C(=N\N1CCN(c2ccccn2)CC1)/C1=C(N2CCOCC2)C(=C/c2ccccc2)/CC1	10.4 µM (active)
COc1ccc(/C=C2\SC(=O)N(CCC(=O)NC3CCS(=O)(=O)C3)C2=O)cc1 (centres undefined)	inactive
Cn1c(=O)n(C)c2cc(C(=O)Nc3ccc(Br)cc3)ccc21	inactive
CCN(CC)CCC(c1ccc2c(c1)OCO2)c1c(OC)cc(OC)c2c(-c3ccccc3)cc(=O)oc12 (centres undefined)	9.28 µM (active)
O=C(COC(=O)c1cccc(Cl)c1)NC1CCCCCCC1	inactive
O=C(N/N=C\c1cc2c(cc1Cl)OCO2)c1ccc(Br)s1	inactive
CC(C)(CNCC(O)c1ccccc1)N1CCOCC1 (centres undefined)	inactive
O=C(NC1CCN(S(=O)(=O)c2ccc(F)cc2)CC1)c1ccccc1	inactive
O=C(Cc1ccccc1Cl)N1CCN(c2ccccn2)CC1	inactive
